Values without a mark were called inactive. Where a call stands in place of a potency, no number is given. For some assays here: Potency and affinity values are given separately. Active and inactive are the calls of the source. Unless noted, how the calls were made is not given here.
Assays:
[1] = antimalarial activity against Dd2 strain (AID 2302;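 active means growth inhibition above 50% at the single 2 µM test dose, taken to imply half-maximal potency below 2 µM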); conditions: P. falciparum Dd2 in RBCs, LDH growth readout, 72 h; at 2 µM; stronger effect = higher value
[2] = human hepatoma cell viability loss – ATP luminescence, cytotoxicity control for P. falciparum antimalarial project, primary screen (AID 2303;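 active means inhibition above 50%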); conditions: HepG2 viability, 24-48 h, at 10 µM, stronger effect = higher value
[3] = biological target: L-lactate dehydrogenase (Plasmodium falciparum (isolate CDC / Honduras)) (UniProt Q27743); experiment: PfLDH activity inhibition – cell lysate, 3D7 strain, counter-screen for P. falciparum growth inhibition project (AID 2304); conditions: P. falciparum 3D7 crude extract, LDH APAD/NBT absorbance; at 2 µM; stronger effect = higher value
[4] = inhibition of 3D7 malaria parasite growth – strain 3D7 (AID 2306); conditions: P. falciparum 3D7 erythrocytic growth, LDH absorbance, 72 h; at 2 µM; stronger effect = higher value
[5] = biological target: Calcium-dependent protein kinase 1 (Plasmodium falciparum (isolate 3D7)) (UniProt P62344); experiment: PfCDPK1 kinase inhibitors, biochemical, TCAMS library (AID 1159585; cut-off not given, nearly all actives have IC50 up to about 0.98 µM;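 further: inhibitors leave more ATP so luminescence rises with inhibition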); conditions: recombinant PfCDPK1, Kinase-Glo ATP depletion luminescence
[6] = biological target: Plasmodium falciparum protein kinase 6 (PK6, PF3D7_1337100) (UniProt Q8IDW1); experiment: PfPK6 kinase inhibitors, biochemical, TCAMS library (AID 1159586); conditions: recombinant PfPK6, Kinase-Glo ATP depletion luminescence
[7] = biological target: Protein kinase 7 (PK7), Plasmodium falciparum 3D7 (PF3D7_0213400) (UniProt Q7YTF7); experiment: inhibition of Plasmodium PK7 catalytic activity – biochemical, TCAMS antimalarial set, Kinase-Glo luminescence (AID 1159587); conditions: recombinant PfPK7, Kinase-Glo ATP depletion luminescence
[8] = biological target: Calcium-dependent protein kinase 4 (Plasmodium falciparum (isolate 3D7)) (UniProt Q8IBS5); experiment: PfCDPK4 kinase inhibitors, biochemical, TCAMS library (AID 1159588; cut-off not given, nearly all actives have IC50 up to about 0.91 µM); conditions: recombinant PfCDPK4, Kinase-Glo ATP depletion luminescence
Sequence of Calcium-dependent protein kinase 4 (Plasmodium falciparum (isolate 3D7)) (Q8IBS5 whole entry, looked up): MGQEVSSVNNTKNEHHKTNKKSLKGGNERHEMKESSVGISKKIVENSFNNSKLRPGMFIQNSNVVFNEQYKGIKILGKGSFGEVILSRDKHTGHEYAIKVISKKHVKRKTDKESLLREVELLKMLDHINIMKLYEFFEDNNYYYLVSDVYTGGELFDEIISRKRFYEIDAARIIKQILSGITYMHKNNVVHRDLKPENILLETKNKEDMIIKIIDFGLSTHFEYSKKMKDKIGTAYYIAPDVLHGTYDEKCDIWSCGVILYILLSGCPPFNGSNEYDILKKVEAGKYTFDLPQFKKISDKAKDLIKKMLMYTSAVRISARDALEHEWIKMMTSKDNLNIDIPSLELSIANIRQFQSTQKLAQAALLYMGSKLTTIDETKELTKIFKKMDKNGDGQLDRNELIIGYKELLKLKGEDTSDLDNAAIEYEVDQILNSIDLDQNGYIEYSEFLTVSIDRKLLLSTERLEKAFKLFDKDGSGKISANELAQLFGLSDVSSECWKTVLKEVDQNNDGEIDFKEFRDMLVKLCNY

Sequence of Plasmodium falciparum protein kinase 6 (PK6, PF3D7_1337100) (Q8IDW1 1-305): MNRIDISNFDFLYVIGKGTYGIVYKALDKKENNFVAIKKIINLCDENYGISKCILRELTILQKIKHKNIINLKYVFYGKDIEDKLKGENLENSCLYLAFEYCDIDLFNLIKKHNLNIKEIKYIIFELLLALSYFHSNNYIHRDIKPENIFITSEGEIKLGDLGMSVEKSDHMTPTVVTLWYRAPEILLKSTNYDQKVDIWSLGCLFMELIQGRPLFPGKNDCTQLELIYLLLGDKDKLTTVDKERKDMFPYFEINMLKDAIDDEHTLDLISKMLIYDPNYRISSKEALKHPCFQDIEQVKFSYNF
Sequence of Calcium-dependent protein kinase 1 (Plasmodium falciparum (isolate 3D7)) (P62344 whole entry, looked up): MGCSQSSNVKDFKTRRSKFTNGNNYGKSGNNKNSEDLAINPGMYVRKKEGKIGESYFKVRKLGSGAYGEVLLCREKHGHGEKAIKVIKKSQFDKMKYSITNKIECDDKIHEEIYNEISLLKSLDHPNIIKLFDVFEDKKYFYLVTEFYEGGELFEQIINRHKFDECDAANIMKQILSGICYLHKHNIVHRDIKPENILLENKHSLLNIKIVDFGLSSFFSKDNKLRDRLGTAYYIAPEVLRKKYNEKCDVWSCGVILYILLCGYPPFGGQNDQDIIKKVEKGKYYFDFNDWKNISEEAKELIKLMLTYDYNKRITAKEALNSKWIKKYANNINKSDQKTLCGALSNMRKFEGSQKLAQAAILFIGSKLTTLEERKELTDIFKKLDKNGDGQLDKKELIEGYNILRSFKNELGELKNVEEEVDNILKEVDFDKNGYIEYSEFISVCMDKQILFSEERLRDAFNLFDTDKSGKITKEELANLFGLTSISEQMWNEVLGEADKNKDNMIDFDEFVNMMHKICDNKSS
Sequence of L-lactate dehydrogenase (Plasmodium falciparum (isolate CDC / Honduras)) (Q27743 whole entry, looked up): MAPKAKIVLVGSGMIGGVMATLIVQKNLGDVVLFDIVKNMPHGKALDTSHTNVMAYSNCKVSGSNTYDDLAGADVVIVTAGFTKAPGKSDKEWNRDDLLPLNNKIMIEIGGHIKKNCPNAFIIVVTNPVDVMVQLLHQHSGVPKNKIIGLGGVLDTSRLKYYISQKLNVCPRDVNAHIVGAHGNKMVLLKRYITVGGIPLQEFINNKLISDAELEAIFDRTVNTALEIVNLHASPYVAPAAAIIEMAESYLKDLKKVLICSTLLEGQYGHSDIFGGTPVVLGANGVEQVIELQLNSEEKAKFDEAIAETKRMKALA
Sequence of Protein kinase 7 (PK7), Plasmodium falciparum 3D7 (PF3D7_0213400) (Q7YTF7 1-343): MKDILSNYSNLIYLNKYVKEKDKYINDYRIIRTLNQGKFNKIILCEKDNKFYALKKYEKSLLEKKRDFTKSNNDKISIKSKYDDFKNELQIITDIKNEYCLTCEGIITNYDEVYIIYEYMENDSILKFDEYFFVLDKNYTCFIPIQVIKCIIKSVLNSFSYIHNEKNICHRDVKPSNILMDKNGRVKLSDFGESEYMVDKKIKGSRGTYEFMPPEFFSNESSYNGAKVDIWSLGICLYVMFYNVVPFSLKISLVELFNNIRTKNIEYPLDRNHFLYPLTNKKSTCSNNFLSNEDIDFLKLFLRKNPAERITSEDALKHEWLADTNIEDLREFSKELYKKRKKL

| SMILES | growth inhibition [1] | inhibition [2] | inhibition [3] [%] | growth inhibition [4] | outcome [5] | outcome [6] | outcome [7] | outcome [8] |
| --- | --- | --- | --- | --- | --- | --- | --- | --- |
| O=C(N[C@@H](CC1CCCCC1)C(=O)NCCN1CCCC1)c1ccc(O)c(-c2cccc(C(F)(F)F)c2)c1 | 55% (active) | -11% | -4 | 99% (active) | inactive | inactive | inactive | inactive |
| O=C(/C=C/c1ccc(Cl)c(Cl)c1)NCCCCCN1CC[C@H](NC(=O)Nc2ccc(Oc3ccccc3)cc2)C1 | 14% | 47% | -9 | 100% (active) | inactive | inactive | inactive | inactive |
| C=CCn1c(C)cc(C(=O)COc2ccc(S(=O)(=O)N3CCOCC3)cc2[N+](=O)[O-])c1C | 5% | 0% | 3 | 94% (active) | inactive | inactive | inactive | inactive |
| CCCCC(=O)Nc1cc(=O)[nH]c2nc(-c3ccc(Cl)cc3)nn12 | 77% (active) | 1% | 0 | 89% (active) | inactive | inactive | inactive | inactive |
| COc1ccc(CCNCCCCCCNCCc2ccc(Cl)c(Cl)c2)cc1OC | 10% | 59% (active) | -1 | 101% (active) | inactive | inactive | inactive | inactive |
| CN1CCC(Oc2cc(NC(=O)Nc3ccc(-c4ccncc4)c(C(F)(F)F)c3)ccc2Cl)CC1 | 92% (active) | 30% | -1 | 100% (active) | inactive | inactive | inactive | inactive |
| Cc1cccc2[nH]c(-c3ccc(-c4ccc(CNCCN5CCNCC5)cc4)s3)nc12 | -2% | 30% | 3 | 88% (active) | inactive | inactive | inactive | inactive |
| Nc1ncc(Cc2cc(Cl)c(N)c3ncccc23)c(N)n1 | 95% (active) | 5% | 1 | 89% (active) | inactive | inactive | inactive | inactive |
| Cn1cccc1C(=O)C(=O)Nc1cccc(-c2ccc(-c3nc4ccc(C(F)(F)F)cc4[nH]3)cc2)c1 | 27% | 62% (active) | -7 | 94% (active) | inactive | inactive | inactive | inactive |
| Cc1cc(F)ccc1[C@H]1C[C@H](N2CCOCC2)CCN1C(=O)N(C)[C@@H](C)c1cc(C(F)(F)F)cc(C(F)(F)F)c1 | 99% (active) | 4% | 3 | 100% (active) | inactive | inactive | inactive | inactive |
| Cc1ccc(CNC(=O)[C@H](CC(C)C)Nc2cc(C)nc(Nc3ccccc3)n2)cc1 | 19% | 12% | -1 | 97% (active) | inactive | inactive | inactive | inactive |
| CC1(C)N=C(N)N=C(N)N1OCCCc1ccc(Cl)cc1Cl | 95% (active) | 54% (active) | 0 | 95% (active) | inactive | inactive | inactive | inactive |
| N#CCSc1nnc(-c2ccccc2)c2ccccc12 | 73% (active) | 5% | -1 | 84% (active) | inactive | inactive | inactive | inactive |
| COc1ccc(-c2cccc(CNC3CCN(C)CC3)c2)cc1S(=O)(=O)NCc1ccccc1 | 22% | 18% | -5 | 90% (active) | inactive | inactive | inactive | inactive |
| CN(C)CCOc1ccnc2ccc(NC(=O)Cc3ccc(-c4ccncc4)c4ccccc34)cc12 | 100% (active) | 10% | -6 | 100% (active) | inactive | inactive | inactive | inactive |
| CN1CCN(CC(O)CNC(=O)Nc2ccc(Br)cc2)CC1 (stereo not given) | 100% (active) | 5% | -2 | 100% (active) | inactive | inactive | inactive | inactive |
| O=C(CCCCCCc1ccccc1)Nc1ccc2nc3c(c(NCc4ccccc4)c2c1)CCCC3 | 98% (active) | 19% | -3 | 101% (active) | inactive | inactive | inactive | inactive |
| Nc1nc(N)c2c(Oc3cccnc3)cccc2n1 | -1% | 65% (active) | 6 | 93% (active) | inactive | inactive | inactive | inactive |
| CC(C)NCc1ccc(-c2cccc(NC(=O)c3ccc(Cl)cc3)c2)cc1 | 82% (active) | 20% | -7 | 100% (active) | inactive | inactive | inactive | inactive |
| CS(=O)(=O)NCCCNCc1ccc(-c2ccc(-c3nc4ccc(C(F)(F)F)cc4[nH]3)s2)cc1 | 73% (active) | 21% | -5 | 99% (active) | inactive | inactive | inactive | inactive |

| SMILES | growth inhibition [1] | inhibition [2] | inhibition [3] [%] | growth inhibition [4] | outcome [5] | outcome [6] | outcome [7] | outcome [8] |
| --- | --- | --- | --- | --- | --- | --- | --- | --- |
| COc1ccccc1-c1ccc(CNC(=O)C(CN2CCN(C)CC2)c2ccccc2)cc1 (stereo not given) | 4% | 3% | 2 | 90% (active) | inactive | inactive | inactive | inactive |
| CC(=O)c1ccc2c(c1)CCN(CCC1CCC(NC(=O)c3cc4ccccc4[nH]3)CC1)CC2 (stereo not given) | 47% | 64% (active) | 2 | 86% (active) | inactive | inactive | inactive | inactive |
| CC(C)(C)Oc1ccc(C[C@@H]2NC3(C(=O)N(Cc4ccc(Cl)c(Cl)c4)c4ccccc43)C3C(=O)N(c4ccc(Br)cc4)C(=O)C32)cc1 (stereo not given in full) | 25% | 1% | 6 | 86% (active) | inactive | inactive | inactive | inactive |
| COc1ccc(NC(=O)/C=C/c2ccccc2Cl)cc1OCCN1CCC(NCc2ccccc2)CC1 | 101% (active) | 28% | 7 | 106% (active) | inactive | inactive | inactive | inactive |
| O=C(Nc1ccccc1F)N(CCCn1ccnc1)Cc1csc(-c2ccc(CNCc3ccccc3)cc2)n1 | 26% | 24% | 2 | 93% (active) | inactive | inactive | inactive | inactive |
| CC(=O)Nc1ccc(C(=O)Nc2cccc(-c3ccc(-c4nc5ccc(C(F)(F)F)cc5[nH]4)cc3)c2)cn1 | 100% (active) | 46% | -3 | 101% (active) | inactive | inactive | inactive | inactive |
| O=C(Nc1ccc(Cl)cc1)N[C@H]1CCN(CCCCCNC(=O)[C@@H]2C[C@H]2c2ccc(Cl)c(Cl)c2)C1 | 1% | 24% | 1 | 96% (active) | inactive | inactive | inactive | inactive |
| O=c1cc(NCCCN(Cc2ccccc2)Cc2ccccc2)[nH]c2ccccc12 | 93% (active) | 7% | -3 | 100% (active) | inactive | inactive | inactive | inactive |
| Cc1occc1C(=O)Nc1nc(-c2ccccn2)nc2ccsc12 | 98% (active) | 68% (active) | 5 | 98% (active) | inactive | inactive | inactive | inactive |
| O=C(N[C@@H](Cc1ccccc1)C(=O)NCc1cccc2ccccc12)c1ccc(O)c(-c2ccc(Cl)c(Cl)c2)c1 | 97% (active) | -6% | 4 | 101% (active) | inactive | inactive | inactive | inactive |
| Oc1ccc2[nH]c(-c3cccc(F)c3)nc2c1CN1CCC(O)(c2ccccc2)CC1 | 72% (active) | 21% | -1 | 97% (active) | inactive | inactive | inactive | inactive |
| O=C(NCCCCN1CCN(c2cccc3c2CCCC3)CC1)c1ccc(NC(=O)c2ccc(Cl)cc2)cc1 | 85% (active) | 35% | 3 | 101% (active) | inactive | inactive | inactive | inactive |
| Nc1ccc(-c2ccc3ccnc(N)c3c2)cn1 | 100% (active) | 43% | 3 | 101% (active) | inactive | inactive | inactive | inactive |
| COc1cc(C(=O)NC2CC(C)(C)NC(C)(C)C2)ccc1-c1cc2cc(Cl)c(Cl)cc2[nH]1 | 31% | 41% | 6 | 99% (active) | inactive | inactive | inactive | inactive |
| OC(CN1CCN(Cc2ccccc2)CC1)Cn1c(-c2ccccc2)c(-c2ccccc2)c2ccccc21 (stereo not given) | 97% (active) | -3% | -3 | 98% (active) | inactive | inactive | inactive | inactive |
| COc1cc(Nc2nccc(N3CCC(NC(=O)C4COc5ccccc5O4)C3)n2)cc(OC)c1OC (stereo not given) | 58% (active) | 5% | 5 | 90% (active) | inactive | inactive | inactive | inactive |
| Cc1cccc2nc(C(=O)Nc3nc(CN4CCC(C)CC4)cs3)cn12 | 80% (active) | -27% | 0 | 94% (active) | inactive | inactive | inactive | inactive |
| CC(CN(C)C)C(=O)Nc1ccc(-c2cccc(-c3nc4ccc(C(F)(F)F)cc4[nH]3)c2)cc1 (stereo not given) | 85% (active) | 30% | -1 | 101% (active) | inactive | inactive | inactive | inactive |
| COc1ccc2nc3cc(Cl)ccc3c(Nc3ccc(Sc4ccc(Nc5c6ccc(Cl)cc6nc6ccc(OC)cc56)cc4)cc3)c2c1 | 94% (active) | 1% | -4 | 92% (active) | inactive | inactive | inactive | inactive |
| N#Cc1cccc(NC(=O)Nc2cccc(-c3cccc(-c4nc5ccc(C(F)(F)F)cc5[nH]4)c3)c2)c1 | 99% (active) | 74% (active) | 5 | 100% (active) | inactive | inactive | inactive | inactive |

Reference: PubChem BioAssay
